Bioassay records as filed in PubChem BioAssay.
Hits are enriched below; roughly 7.6% of the tested compounds scored in any of these assays.
hERG WT inh – qHTS for Inhibitors of KCHN2 3.1: Wildtype qHTS; Voltage-gated inwardly rectifying potassium channel KCNH2 (Homo sapiens), Q12809; actives 0.37% (n = 340,000); AID 720551, 2013; U2OS, BacMam KCNH2, thallium flux FluxOr; hits give low values; activity change, % at 1.84 µM;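 active means maximum activity change below -70%; inconclusive means maximum activity change between -70% and -50%; inactive means maximum activity change above -50%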; further: on the % scale 0 is the no-effect control and ±100 the full control effect
Target sequence (Q12809 whole entry, looked up): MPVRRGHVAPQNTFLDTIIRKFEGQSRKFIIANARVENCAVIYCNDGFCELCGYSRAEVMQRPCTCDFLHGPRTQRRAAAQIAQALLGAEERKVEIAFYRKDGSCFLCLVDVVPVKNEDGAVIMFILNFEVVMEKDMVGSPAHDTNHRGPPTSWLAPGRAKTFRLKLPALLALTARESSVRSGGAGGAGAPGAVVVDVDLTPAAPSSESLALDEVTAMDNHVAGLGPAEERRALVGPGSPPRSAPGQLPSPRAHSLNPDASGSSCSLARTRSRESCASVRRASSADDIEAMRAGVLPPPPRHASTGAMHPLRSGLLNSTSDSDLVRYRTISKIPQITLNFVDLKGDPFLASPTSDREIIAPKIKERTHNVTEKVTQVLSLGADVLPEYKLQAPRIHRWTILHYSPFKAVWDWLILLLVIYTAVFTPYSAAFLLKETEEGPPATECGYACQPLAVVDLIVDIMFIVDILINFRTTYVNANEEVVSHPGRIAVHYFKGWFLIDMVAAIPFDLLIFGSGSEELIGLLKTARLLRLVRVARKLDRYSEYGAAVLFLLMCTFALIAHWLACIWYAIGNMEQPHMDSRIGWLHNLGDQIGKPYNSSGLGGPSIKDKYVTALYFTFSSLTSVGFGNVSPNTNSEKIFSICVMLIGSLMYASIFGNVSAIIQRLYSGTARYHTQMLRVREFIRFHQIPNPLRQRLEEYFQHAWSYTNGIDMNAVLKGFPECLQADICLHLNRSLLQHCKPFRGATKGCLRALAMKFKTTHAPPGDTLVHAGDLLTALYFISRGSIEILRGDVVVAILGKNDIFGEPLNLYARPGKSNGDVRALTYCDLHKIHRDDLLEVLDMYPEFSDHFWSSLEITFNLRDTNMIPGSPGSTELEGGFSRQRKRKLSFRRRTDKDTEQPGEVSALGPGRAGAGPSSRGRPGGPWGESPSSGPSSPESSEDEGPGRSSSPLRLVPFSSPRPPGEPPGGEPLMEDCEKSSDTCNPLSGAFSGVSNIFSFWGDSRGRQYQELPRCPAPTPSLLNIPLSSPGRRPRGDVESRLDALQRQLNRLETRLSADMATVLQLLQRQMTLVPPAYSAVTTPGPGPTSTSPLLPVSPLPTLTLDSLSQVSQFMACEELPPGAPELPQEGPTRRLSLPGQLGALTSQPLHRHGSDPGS
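U2OS cells were transduced with wild-type KCNH2 virus (2.03 x 10^8 / mL) for 4 h at room temperature, then cultured overnight at 37 C. Thallium flux was read with FluxOr dye. Rate constants were normalized to DMSO controls.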
KCNH2 3.1 inh – qHTS for Inhibitors of KCHN2 3.1: Mutant qHTS | actives 0.95% (n = 340,000) | activity change, % (tested at about 1.8 µM) | U2OS KCNH2 3.1, thallium flux FluxOr; hits give low values;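 active means maximum activity change below -70%; inconclusive means maximum activity change from -70% to -50%; inactive means maximum activity change above -50%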;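 further: thallium influx rate constant from kinetic fluorescence after stimulation buffer; on the % scale 0 is the no-effect control and ±100 the full control effect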
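Kinetic fluorescence (2 min after stimulation buffer) measures Tl+ influx through KCNH2 3.1 expressed by viral transduction in U2OS cells; the rate constant is normalized against DMSO controls serving as positive and negative references.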
SW480 rereplic – A quantitative high throughput screen for small molecules that induce DNA re-replication in SW480 colon adenocarcinoma cells | SW480 DNA re-replication, Hoechst DNA content imaging, 48 h | Potency, µM (series often up to 46.1 µM), without a hit: at the highest dose re-replication activation, actives largely listed as activators | actives 1.8% (n = 340,000) | AID 624297, 2012; further: potency means the concentration at half of the fitted maximal effect; % of control where 0% means no effect; nearly all actives have a fitted effect of over 55% in size
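Per well, 250 cells were exposed to pinned compound for 48 hr. Nuclear DNA was visualised with Hoechst (40 min, 37 C) and total object intensity recorded by fluorescence scanning.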
KB-V1 MDR tox – qHTS assay for MDR1-selective chemotherapeutics: Primary screen using the drug-selected MDR subline cells KB-V1. KB-V1 MDR cells viability, CellTiter-Glo, 72 h. Potency, µM (doses to about 46.1 µM), usual class: cytotoxic. actives 3.4% (n = 400,000). AID 1347076, 2019; further: potency means the concentration at half of the fitted maximal effect; on the % scale 0 is the no-effect control and ±100 the full control effect; nearly all actives have a fitted effect of over 60% in size
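Luminescent ATP read-out (CellTiter-Glo, 10 min) measures survival of drug-selected KB-V1 MDR cells after 72 h, 37 degrees C compound exposure. Medium: phenol-red-free DMEM, 10% FBS. Values from fitted concentration-response curves.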
MCF10A rerep – A quantitative high throughput screen for small molecules that induce DNA re-replication in MCF 10a normal breast cells | actives 2.9% (n = 350,000) | MCF 10A DNA re-replication, Hoechst nuclear intensity, 48 h | Potency, µM (titrated, usually from 46.1 µM), inactives show top-dose activity, positive = re-replication, actives largely listed as activators | AID 624296, 2012; further: potency means the concentration at half of the fitted maximal effect; % of control where 0% means no effect; nearly all actives have a fitted effect of over 50% in size
KB-3-1 tox – qHTS assay for MDR1-selective chemotherapeutics: Primary screen using the parental adenocarcinoma cell KB-3-1; KB-3-1 viability, CellTiter-Glo ATP luminescence, 72 h; Potency, µM (highest dose often 46.1 µM), most hits filed as cytotoxic; actives 1.4% (n = 400,000); further: potency means the concentration at half of the fitted maximal effect; on the % scale 0 is the no-effect control and ±100 the full control effect; nearly all actives have a fitted effect of over 60% in size
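Here the drug-naive KB-3-1 line serves as comparator for MDR sub-line selectivity; cells received compound titrations, 72 h at 37 °C, then CellTiter-Glo readout.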
* marks the source's active call; other numbers are inactive results; i = inactive; ? = inconclusive; . = no result given; [ ] = remark or other dose. Unless noted, the call rests on the fitted dose curve; in most records, active means well fitted curve in the direction sought with a large enough effect; inconclusive means small, poorly fitted or top-dose-only effect, or another doubt; inactive means no such curve, though single readings can be large; an effect the other way counts as inactive or inconclusive.

SMILES	hERG WT inh	KCNH2 3.1 inh	SW480 rereplic	KB-V1 MDR tox	MCF10A rerep	KB-3-1 tox
Cc1ccc(Cc2c(C3CCCCC3)nc3ccc(C)cn23)cc1	.	.	.	i	.	i
COc1ccc(CNC(=O)C2CCN(S(=O)(=O)c3ccc(N4CCCC4=O)cc3)CC2)cc1	4	8	.	i	.	?
COc1ccc(CN(C)[C@H]2C[C@H]3c4[nH]c5ccccc5c4CCN3C[C@H]2[C@H](C)O)cc1	-48	-81*	.	?	.	i
CC(C)CNS(=O)(=O)c1cc(C(=O)OCC(=O)N2CCOCC2)c(Cl)cc1Cl	2	-14	-8%	i	30%	i
CCC(C)c1ccccc1N1CC(C(=O)NCCC2=CCCCC2)CC1=O (stereo unspecified)	-6	-8	2%	23µM*	-5%	i
Cc1nn(Cc2cccc(F)c2)c(C)c1NC(=O)c1ccc(COc2ccccc2Cl)cc1	3	-21	27%	2.6µM*	?	i
COc1ccc(CCNc2ncnc3c2oc2ccccc23)cc1OC	-7	-15	-4%	2.6µM*	5%	9.2µM*
Cc1ccc(S(=O)(=O)NCCc2csc(-c3cccc(F)c3)n2)cc1	.	.	.	i	.	i
CCOCCCNC(=O)C1(O)c2cc(Br)ccc2NC(=O)N1c1ccc(OCC)cc1 (stereo unspecified)	4	-5	-16%	i	13%	i
Cc1ccc(C(=O)NNc2cc(N3CCCC3)nc(N3CCCC3)n2)cc1	27	-30	10%	1.5µM*	19%	i
COc1cc(CC(=O)OCC(=O)c2ccc[nH]2)cc(OC)c1OC	-5	5	-3%	i	?	i
CCCC(=O)NC(c1ccc(OC)cc1)c1ccc2cccnc2c1O (stereo unspecified)	-1	30	-6%	7.3µM*	?	?
CCOC(=O)N1CCN(C(=O)COc2ccc(S(=O)(=O)Nc3ccc(OCC)cc3)cc2)CC1	0	-15	5%	i	2%	21µM*
Cn1c(Sc2ccc(C(F)(F)F)cc2[N+](=O)[O-])nnc1-c1ccccc1	5	-5	4%	21µM*	13%	i
Cc1ccc(C2(CCNS(=O)(=O)c3ccc(C)cc3)CCOC(C(C)C)C2)cc1 (stereo unspecified)	-10	-12	22%	3.7µM*	?	?
CCn1cc[n+](C)c1P(c1ccccc1)c1ccccc1	6	5	-1%	i	-1%	7.3µM*
O=C(C(Cl)Cl)N1c2ccccc2OCC1c1ccccc1 (stereo unspecified)	-9	-6	-1%	?	?	18µM*
CCOc1cc(C2C(C#N)=C(N)OC(C)=C2C(C)=O)c(Br)c(Br)c1OC(C)C (stereo unspecified)	-5	-8	8.2µM*	15µM*	16µM*	?
COC(=O)c1ccc(OCC(O)CN2CCN(C(=O)c3ccco3)CC2)c(OC)c1 (stereo unspecified)	2	-85*	-6%	i	-2%	i
Cc1cc(Cl)ccc1C(=O)C1CCCN(C(=O)c2cnsn2)C1 (stereo unspecified)	4	-4	0%	i	-2%	i
CCOC(=O)c1sc2nc(CC(=O)OC)nc(NCC(=O)OC)c2c1C	-16	15	-3%	i	0%	i
CCN1CCN(c2ccc(S(=O)(=O)N3CCCCC3)cc2NC(=O)COc2ccc(Cl)cc2)CC1	-21	?	?	i	21%	i
CCCNC(=O)c1ccccc1NC(=O)c1ccc(CSc2ccccc2)cc1	1	-35	16%	i	?	i
O=C(NCc1ccco1)C12CN(Cc3ccccc3)CC1C(c1cccc([N+](=O)[O-])c1)=NO2 (stereo unspecified)	5	-23	-4%	i	-4%	i
O=S(=O)(Nc1cccc2ccccc12)N1CCCC1	4	-2	5%	?	8.2µM*	i
SMILES	hERG WT inh	KCNH2 3.1 inh	SW480 rereplic	KB-V1 MDR tox	MCF10A rerep	KB-3-1 tox
CN(C)c1cccc(NC(=O)c2cccc3ccccc23)c1	1	6	11%	i	17%	i
O=C(CCc1ccccc1)NC(c1cccs1)c1cc(Cl)c2cccnc2c1O (stereo unspecified)	2	8	?	2.1µM*	?	?
Cc1ccc(OCCCC(=O)Nc2cc(Cl)ccc2-n2cncn2)cc1	-4	12	0%	i	7%	i
Cc1ccc(-n2nnnc2-c2cnc(N3CCCC3)nc2C(F)(F)F)cc1	-6	3	?	?	11%	?
O=C(Nc1cccnc1)c1sc(Nc2ccccc2F)nc1-c1ccccc1	23	-24	?	i	?	i
O=C(Nc1nc(-c2cccnc2)cs1)c1ccccc1[N+](=O)[O-]	3	-5	0%	i	1%	i
Nc1c(N(CCC2=CCCCC2)C(=O)Cc2ccc(F)cc2)c(=O)[nH]c(=O)n1Cc1ccccc1	2	1	?	i	14%	i
Cc1cc(NC(=O)c2ccccc2F)n(-c2nc3ccccc3[nH]2)n1	-26	-7	5%	15µM*	?	?
O=[N+]([O-])c1ccc(N/N=C/c2cccc(O)c2O)cc1	-5	-4	?	i	23µM*	?
CC1CCCN(S(=O)(=O)c2ccc(S(=O)(=O)NC(C)c3cccs3)cc2)C1 (stereo unspecified)	1	19	-4%	16µM*	1%	i
CC(=O)c1ccc(OCCCC(=O)OCC(=O)N2CCN(S(=O)(=O)c3ccc(C)cc3C)CC2)cc1	-1	49	-17%	?	5%	i
CCOC(=O)c1ccc(NC(=O)c2c(C)nn(-c3ccc(F)cc3)c2-n2cccc2)cc1	.	.	.	i	.	i
O=C1C(=O)c2ccccc2C([O-])=C1[n+]1ccccc1	-7	2	2%	i	-12%	i
